PHOSPHO1 block – PubChem AID 1565. Phosphoethanolamine/phosphocholine phosphatase (Homo sapiens), Q8TCT1. recombinant PHOSPHO1, absorbance phosphatase assay. inhibition, % at 13.3 µM. 1.1% of 290,000 active; in the data active = inhibition above about 60%
HDAC3 inhib – HDAC3 deacetylase inhibitors, primary screen, biochemical, fluorescence, cell-free homogeneous | 0.15% of 320,000 active | inhibition, % at 8.3 µM | Histone deacetylase 3 (Homo sapiens), O15379 | recombinant HDAC3, fluorogenic peptide/trypsin coupled; in the data active = inhibition above about 26%, passing the limit was not always enough; inconclusive = no clear call, values can overlap the other calls
TMEM16A inh – TMEM16A chloride channel inhibitors, primary screen, cell-based, HTS. AID 588511, 2011. normalized B-score (activity score, 25-100; higher = stronger inhibition) at 10 µM. HEK293 TMEM16A/YFP iodide influx fluorescence, ionomycin. Anoctamin-1 (Mus musculus), Q8BHY3. 1.2% of 310,000 active;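 active = ratio plate-corrected score three or more library SD toward inhibition, starting fluorescence score within five deviations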;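 note: score derived from kinetic fluorescence span divided by baseline fluorescence per well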
Target sequence (Q8BHY3 whole entry, looked up): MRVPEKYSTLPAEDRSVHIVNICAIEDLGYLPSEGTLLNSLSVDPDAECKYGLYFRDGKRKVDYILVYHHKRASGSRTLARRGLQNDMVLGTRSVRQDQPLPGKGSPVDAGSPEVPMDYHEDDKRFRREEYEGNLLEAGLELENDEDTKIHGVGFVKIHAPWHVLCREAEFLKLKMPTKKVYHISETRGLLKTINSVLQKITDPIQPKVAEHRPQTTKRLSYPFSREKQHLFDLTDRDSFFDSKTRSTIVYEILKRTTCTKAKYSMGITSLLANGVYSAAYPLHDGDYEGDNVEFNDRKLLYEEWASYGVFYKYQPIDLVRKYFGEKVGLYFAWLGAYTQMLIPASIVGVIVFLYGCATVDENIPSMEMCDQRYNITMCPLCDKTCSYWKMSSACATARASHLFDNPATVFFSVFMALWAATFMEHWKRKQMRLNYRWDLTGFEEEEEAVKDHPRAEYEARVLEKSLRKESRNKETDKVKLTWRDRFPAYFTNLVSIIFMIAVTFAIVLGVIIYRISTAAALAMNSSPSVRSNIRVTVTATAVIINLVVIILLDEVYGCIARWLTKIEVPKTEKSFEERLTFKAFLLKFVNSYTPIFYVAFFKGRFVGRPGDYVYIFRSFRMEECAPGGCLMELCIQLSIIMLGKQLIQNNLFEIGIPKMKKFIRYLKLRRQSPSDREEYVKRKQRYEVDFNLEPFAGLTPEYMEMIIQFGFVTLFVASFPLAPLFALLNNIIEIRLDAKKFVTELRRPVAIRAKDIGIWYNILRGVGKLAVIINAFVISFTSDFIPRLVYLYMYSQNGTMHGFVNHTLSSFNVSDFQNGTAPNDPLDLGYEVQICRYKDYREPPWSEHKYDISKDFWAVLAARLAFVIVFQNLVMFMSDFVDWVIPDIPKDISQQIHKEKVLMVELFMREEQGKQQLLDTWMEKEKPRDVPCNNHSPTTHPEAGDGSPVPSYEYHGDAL
CHT allo act – CHT positive allosteric modulators, primary screen, cell-based, membrane potential dye, choline EC20. CHT-expressing cells; stronger effect = higher value; LV-AA mutant CHT in HEK293 cells. B-score at 10 µM. AID 488977, 2010. 0.49% of 310,000 active;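 active = initial fluorescence not abnormally high and integrated response B-score, plate-corrected, over 3 SD above library mean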
CHT inh – inhibitors of human choline transporter CHT; B-score at 10 µM; High affinity choline transporter 1 (Homo sapiens), Q9GZV3; 0.86% of 310,000 active; CHT-expressing cells, membrane potential dye, choline response; stronger effect = lower value;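 active = B-score over 3 SD under the library average, and starting fluorescence ratio not unusually high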;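 note: choline stimulus applied at its EC90 after an EC20 pre-addition; B-score computed on integrated fluorescence ratio after choline addition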
ANO1 activ – TMEM16A chloride channel activators or potentiators, primary screen, cell-based, HTS; Anoctamin-1 (Mus musculus), Q8BHY3; 0.3% of 340,000 active; HEK293 TMEM16A/YFP-H148Q/I152L, iodide quench fluorescence; stronger effect = lower value; B-score at 10 µM;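 active = fluorescence-ratio B-score plate-corrected deviation score at least 3 library SD below zero, with starting fluorescence score within 5 deviations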;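 note: channel opened by trigger with iodide after compound preincubation; score built on the fluorescence ratio of max minus min over baseline; more negative score means more quench and so TMEM16A activation or potentiation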
TMEM16A reconf – TMEM16A chloride channel inhibitors, confirmation, cell-based, re-confirmation; HEK293 TMEM16A/YFP-H148Q, iodide quench fluorescence; ionomycin added to raise cell calcium; inhibition, % at 10 µM; AID 652189, 2013; shares compounds with TMEM16A inh; 39% of 2,300 active;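 active = mean duplicate percent inhibition, scaled so buffer wells are 0 and the reference blocker 100, over three buffer SD above buffer mean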
HEK293 Ca mobil – calcium mobilization in TMEM16A/YFP HEK293 cells, confirmation, counter-screen for TMEM16A inhibitor project. shares compounds with TMEM16A inh. calcium response (% of ionomycin), % at 10 µM. Fluo4 calcium mobilization. 2% of 2,300 active;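 active = duplicate-averaged calcium signal over 20% of the ionomycin maximum, relative to buffer baseline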;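 note: each well's signal is peak minus trough fluorescence divided by its pre-addition baseline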
Parental YFP cnt – iodide YFP quench changes in parental YFP-HEK293, counter-screen for TMEM16A inhibitor project, cell-based; shares compounds with TMEM16A inh; ionomycin; YFP ratio F(max-min)/F0 at 10 µM; 2,300 tested, under 10 active; AID 652233, 2013;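 active = yellow fluorescent protein signal ratio exceeding the buffer control mean by over 5 SD of those controls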;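 note: ratio is mean of duplicate wells from kinetic YFP trace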
ClC-1 inh – ClC-1 chloride channel inhibition, selectivity assay for TMEM16A inhibitor project, cell-based, voltage-dependent ClC-1; shares compounds with TMEM16A inh; CHO ClC-1-YFP, iodide influx fluorescence quench; iodide control reads 0, buffer control 100; ratio percent, % at 10 µM; 2,300 tested, under 10 active; AID 652236, 2013;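 active = duplicate-mean ratio percent above the mean of iodide-only control wells, which defines zero, plus 5 of their SD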;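 note: higher percent means stronger block of ClC-1 iodide influx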
Numbers stand for hits; i = inactive; ? = inconclusive; nt = no result given; ! = a repeat was not active. Rows were chosen to be rich in hits. Some 3.2% of all compounds tested hit in one or more screens of this group.

SMILES	PHOSPHO1 block	HDAC3 inhib	TMEM16A inh	CHT allo act	CHT inh	ANO1 activ	TMEM16A reconf	HEK293 Ca mobil	Parental YFP cnt	ClC-1 inh
Cc1ccc(/C=N/NC(=O)c2cc(-c3ccc(C)o3)[nH]n2)cc1	i	i	i	i	i	i	nt	nt	nt	nt
CNS(=O)(=O)c1cccc(C(=O)OCC(=O)/C=C2/N(C)c3ccccc3C2(C)C)c1	i	i	i	i	i	i	21%	i	i	i
COC(=O)c1ccc(CSc2nc(C(F)(F)F)c3c(c2C#N)CCC3)o1	i	i	100	i	i	i	i	i	i	i
Cc1ccc[n+](CC(=O)Nc2ccc([N+](=O)[O-])cc2Cl)c1	i	i	i	i	i	i	nt	nt	nt	nt
CCCCOc1ccc(C(=O)N2CC(C)OC(C)C2)cc1 (centres undefined)	i	i	i	i	i	i	i	i	i	i
Cc1cc(NC(=O)CN2CCCCC2)no1	i	i	i	i	i	i	nt	nt	nt	nt
Cc1ccc2c(=O)cc(C(=O)Nc3ccc(S(=O)(=O)Nc4onc(C)c4C)cc3)oc2c1	i	nt	i	i	i	i	nt	nt	nt	nt
CCCOC(=O)c1ccc(NC(=O)CSC2=Nc3ccccc3C3CC=NN23)cc1 (centres undefined)	i	i	100	i	i	i	i	i	i	i
CC(c1ccco1)N(C(=O)c1cc(Cl)cc(Cl)c1)c1ccccn1 (centres undefined)	i	i	i	i	i	i	nt	nt	nt	nt
O=C(Nc1ccc(S(=O)(=O)N2CCOCC2)cc1)c1ccc(CN2CCc3ccccc3C2)cc1	i	i	100	i	i	nt	50%	i	i	i
CCCc1cc(C(=O)Nc2cccc3ccccc23)n(C)n1	i	i	i	i	i	i	nt	nt	nt	nt
O=C(C1CCC1)N1CCN(c2ccnc3cc(Cl)ccc23)CC1	i	i	i	i	i	i	nt	nt	nt	nt
O=C(Nc1cccc(S(=O)(=O)N2CCCCC2)c1)Nc1ccc(Cl)cc1Cl	i	i	100	i	i	i	i	i	i	i
O=C(Nc1cccc(S(=O)(=O)N2CCCCC2)c1)c1ccc(OCC2CCCO2)cc1 (centres undefined)	i	i	25	i	i	i	i	i	i	i
Cc1ccc(S(=O)(=O)N(C)C)cc1NC(=O)C(C)N(C)CCOc1ccc(Cl)cc1 (centres undefined)	i	i	25	i	i	i	i	i	i	i
Cc1ccc(OCc2ccc(C(=O)Nc3nccs3)o2)cc1C	i	i	i	i	i	i	nt	nt	nt	nt
Cc1ccc(C2=NS(=O)(=O)N(C)C(C(=O)Nc3ccc4c(c3)OCO4)=C2)cc1	i	i	25	i	i	i	i	i	i	i
C/C(=N\OC(=O)NC1CCCCC1)c1sc(-c2ccccc2)nc1C	i	i	25	i	i	i	25%	i	i	i
COc1ccc(Br)cc1/C(C)=N/NC1=NCCN1	i	i	100	i	i	i	20%	i	i	i
O=C(Nc1cccc(S(=O)(=O)N2CCCCC2)c1)c1ccccc1NS(=O)(=O)c1ccc(F)cc1	i	i	100	i	i	i	40%	i	i	i
CCOC(=O)c1ccccc1OCc1cc(/C=N/n2cnnc2)ccc1OC	i	i	i	i	i	i	nt	nt	nt	nt
COc1ccc(-c2cc(C(F)(F)F)nc(SCCC(=O)N3CCCC3)n2)cc1	i	i	100	i	i	i	i	i	i	i
Cc1cccc(S(=O)(=O)Nc2nc3ccccc3nc2Nc2ccc3c(c2)OCO3)c1	i	i	25	i	i	i	20%	i	i	i
O=C(c1cc(-c2ccccc2)nc2ccccc12)N1N=C(C(F)F)CC1(O)C(F)F (centres undefined)	i	i	100	i	i	i	i	i	i	i
Cc1cc(=O)[nH]c(N/N=C2/CCCC/C2=C\c2ccccc2)n1	i	i	i	i	i	i	nt	nt	nt	nt
SMILES	PHOSPHO1 block	HDAC3 inhib	TMEM16A inh	CHT allo act	CHT inh	ANO1 activ	TMEM16A reconf	HEK293 Ca mobil	Parental YFP cnt	ClC-1 inh
COc1ccc(N2CCN(C(=O)CSc3nnc4nc(C)cc(C)n34)CC2)cc1	nt	i	25	i	i	i	i	i	i	i
C[C@H](CO)N1C[C@H](C)[C@@H](CN(C)C)Oc2c(NS(=O)(=O)c3ccccc3)cccc2C1=O	nt	i	nt	nt	nt	i	nt	nt	nt	nt
O=C1/C(=C/c2ccc(O)c(O)c2)Oc2cc(O)ccc21	i	i	i	i	i	i	19.5%	33.5%	i	i
CCC(C)NC(=O)Nc1ccc(F)c(Cl)c1 (centres undefined)	i	i	i	i	i	i	nt	nt	nt	nt
CCCC(=O)Nc1ccc(Cl)c(NC(=S)NC(=O)c2cc3ccccc3o2)c1	i	i	i	i	i	i	nt	nt	nt	nt
COc1cc(/C=C2\SC(=S)N(NC(=O)c3ccccc3O)C2=O)ccc1O	i	i	i	i	i	i	nt	nt	nt	nt
Cc1ccccc1C(=O)N1CCN(c2ccc(NC(=O)c3ccco3)cc2Cl)CC1	i	i	100	i	i	i	i	i	i	i
Cc1ccc(NC(=O)CSc2nc3ccccc3c(=O)n2CCCN2CCCCC2)cc1Cl	i	i	i	i	i	i	nt	nt	nt	nt
Cc1cc(=O)oc2cc(OCC(O)CN3CCN(c4ccccc4)CC3)ccc12 (centres undefined)	i	nt	i	i	i	i	nt	nt	nt	nt
Cc1cc(C)n(C(=O)c2ccc(S(=O)(=O)NCC3CCCO3)cc2)n1 (centres undefined)	i	i	i	i	i	i	i	i	i	i
O=C(CS(=O)(=O)c1ccccc1)Nc1ncc([N+](=O)[O-])s1	i	i	i	i	i	i	nt	nt	nt	nt
O=S(=O)(Nc1nc2ccccc2nc1N1CCc2ccccc2C1)c1ccc(Cl)cc1	i	i	25	i	i	i	50%	i	i	i
CCCCNC(=S)Nc1ccc(C(F)(F)F)cc1	i	i	100	i	i	i	40%	i	i	i

High-throughput results deposited in PubChem by several laboratories.
